From PubChem BioAssay AID1026 (Columbia University Molecular Screening Center, 2008)
Activity calls are given as the source filed them. The rule behind the calls is not given here.

The compounds below were run against Bifunctional epoxide hydrolase 2 (Homo sapiens) (UniProt P34913) (assay: sEH inhibitor concentration-response potency, dose response, biochemical, human sEH, fluorescence, Infinite200 (AID 1026)). Conditions: recombinant human sEH, fluorogenic substrate, at 0.2 µM, stronger effect = higher value.
Sequence of Bifunctional epoxide hydrolase 2 (Homo sapiens) (P34913 whole entry, looked up): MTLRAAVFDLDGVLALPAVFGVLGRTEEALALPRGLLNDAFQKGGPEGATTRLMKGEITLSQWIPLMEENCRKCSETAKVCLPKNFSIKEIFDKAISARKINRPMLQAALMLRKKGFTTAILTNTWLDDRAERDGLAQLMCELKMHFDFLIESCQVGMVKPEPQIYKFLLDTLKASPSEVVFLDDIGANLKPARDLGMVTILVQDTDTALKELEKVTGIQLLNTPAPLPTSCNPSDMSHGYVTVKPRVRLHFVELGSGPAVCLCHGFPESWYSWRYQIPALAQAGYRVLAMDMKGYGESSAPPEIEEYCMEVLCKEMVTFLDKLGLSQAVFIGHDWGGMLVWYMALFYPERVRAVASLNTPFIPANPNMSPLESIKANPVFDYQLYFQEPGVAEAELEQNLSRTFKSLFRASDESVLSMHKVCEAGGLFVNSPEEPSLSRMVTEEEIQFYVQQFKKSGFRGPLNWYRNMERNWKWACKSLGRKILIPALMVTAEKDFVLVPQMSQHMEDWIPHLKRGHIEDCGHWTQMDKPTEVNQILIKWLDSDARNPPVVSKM

inhibition, inactive:
C/C(=N\NC(=O)c1cccc(S(=O)(=O)Nc2ccccc2Cl)c1)c1ccc(-n2ccnc2)cc1 56%, COc1cccc(CNC(=O)C2CCC(CNS(=O)(=O)c3cccc4nsnc34)CC2)c1 (centres undefined) 50.1%, CC(C)c1ccc(NC(=O)NC2CCN(CC(=O)Nc3cccc4ccccc34)CC2)cc1 62.2%, CCOc1ccc(NC(=O)NCC2CCN(c3ccc(OC)cc3)C2)cc1 (centres undefined) 26.9%, O=C(Nc1ccc(N2CCOCC2)cc1)Nc1ccc(Cl)c(Cl)c1 40%, COc1ccccc1NS(=O)(=O)c1cccc(C(=O)NN)c1 42.3%, O=C(Nc1ccc2c(c1)nc1n2CCN(Cc2ccccc2)C1)NC1CCCCC1 58.4%, O=C(Cc1ccc(Cl)cc1)Nc1ccc(N2CCN(C(=O)c3ccco3)CC2)c(Cl)c1 64.8%, COc1ccc(CNC(=O)C2CCC(CNS(=O)(=O)c3cccc4nsnc34)CC2)cc1 (centres undefined) 74.4%, Cc1ccccc1OCCCC(=O)Nc1ccc(Br)cc1 69.8%, COc1ccc(CNC(=O)/C=C/c2cc3c(cc2Br)OCO3)cc1 58.5%, COc1ccc(CCNC(=O)c2ccc3c(c2)NC(=O)C(N2CCOCC2)S3)cc1OC (centres undefined) 49.2%, Cc1ccc2c(c1)nnn2C1CCN(C(=O)NC23CC4CC(CC(C4)C2)C3)CC1 60.5%, O=C(Nc1ccc(Cc2ccncc2)cc1)C1CCC(N2C(=O)C3C4C=CC(C5CC45)C3C2=O)CC1 (centres undefined) 56.4%, O=C(CCSc1ccc(Cl)cc1)NC12CC3CC(CC(C3)C1)C2 46.4%, O=C(Nc1ccc2c(c1)OCCO2)NC12CC3CC(CC(C3)C1)C2 72.8%, NS(=O)(=O)c1ccc(CNC(=O)/C=C/c2c(Cl)cccc2Cl)cc1 51.6%, CC(NC(=O)CSc1nnc(-c2cccc(S(=O)(=O)N3CCCCC3)c2)o1)C12CC3CC(CC(C3)C1)C2 (centres undefined) 66%, O=C(NCCC1=CCCCC1)C1CCCN(c2nc3ccccc3o2)C1 (centres undefined) 53.6%, CC1CCCC(NC(=O)Nc2cccs2)C1C (centres undefined) 49.2%, COc1ccc(/C=N/NC(=O)c2ccc(COc3ccccc3Cl)o2)cc1 55.4%, O=C(NC12CC3CC(CC(C3)C1)C2)N1CC2Cc3cccc(=O)n3C(C2)C1 (centres undefined) 54.2%, Cc1nn(Cc2ccccc2Cl)c(C)c1NC(=O)NC12CC3CC(CC(C3)C1)C2 66%, CCc1cccc(NC(=O)NC2CCCCC2)c1 70.5%, CC1CCCN(S(=O)(=O)c2ccc(C(=O)Nc3nnc(-c4ccccc4Cl)o3)cc2)C1 (centres undefined) 58%, CS(=O)(=O)N(Cc1ccc(C(=O)NCCSCc2ccco2)cc1)c1ccccc1 53.6%, CCC(=O)N1CCc2cc(S(=O)(=O)CCC(=O)NCCC3=CCCCC3)ccc21 40%, CCCCOc1cccc(/C=N/NC(=O)c2csc(C)c2C)c1 60.7%, CC(C)(C)n1nnnc1CN1CCC(NC(=O)NC2CCCCC2)CC1 70.3%, CC(=O)N1CCN(c2ccc(NC(=O)COc3ccc(Cl)cc3Cl)cc2)CC1 38.5%, CCC(CC)NC(=O)COC(=O)c1ccc(OCC(=O)Nc2ccccc2OC)c(OC)c1 48.6%, Cc1ccc(S(=O)(=O)N2CCCC(C(=O)NCCC3=CCCCC3)C2)cc1 (centres undefined) 35.1%, Cc1cc(N2CCCC(C(=O)Nc3ccc4c(c3)CCC4)C2)n2ncnc2n1 (centres undefined) 50.2%, O=C(Nc1ccc(Cl)cc1)N1CCC(c2nc(-c3ccccc3Cl)no2)CC1 62.8%, O=C1CSc2ccc(C(=O)NCCC3=CCCCC3)cc2N1 51.9%, O=C(Nc1cnn(Cc2ccccc2)c1)NC12CC3CC(CC(C3)C1)C2 59.3%, CC(Cc1cccs1)NC(=O)Nc1ccc(Cl)c(Cl)c1 (centres undefined) 65.5%, O=C(NCCC1=CCCCC1)c1ccc(F)c(S(=O)(=O)N2CCOCC2)c1 60.6%, CCCCCC(=O)Nc1ccc2oc(-c3ccncc3)nc2c1 31.2%
